# Screens as filed in PubChem.
# BRCT inh green: inhibitors of human BRCA1 BRCT-phosphoprotein interaction (green fluorophore); P38398; BRCA1 BRCT-phosphopeptide binding, green fluorescence polarization; Potency, µM (highest dose often 76.9 µM), inactives show at the top dose activity change, negative = inhibition, actives largely listed as inhibitors; actives 0.05% (n = 75,000); AID 875;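 further: potency means the concentration at half of the fitted maximal effect; plate controls were peptide without protein for full effect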
#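 Fluorescence polarization: His-tagged BRCT (~35 kDa BRCA1 C-terminus, 250 nM) bound to 100 nM fluorescein-labeled phosphorylated 10-aa BACH1 peptide, pH 7.3 phosphate buffer with DTT and Tween 20. Compounds incubated 12 min at room temperature; inhibition read as lowered polarization.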
# Pol III holo inh: blocks replication by bacterial DNA polymerase III holoenzyme; reconstituted DNA polymerase III holoenzyme replication, biochemical; Potency, µM (titrated, usually from 57.1 µM), for the others: at the highest dose activity change, negative = inhibition; actives 0.25% (n = 71,000); AID 603; further: potency means the concentration at half of the fitted maximal effect; on the % scale 0 is the no-effect control and ±100 the full control effect
#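 Reconstituted *E. coli* holoenzyme (0.35 nM Pol III, 1 nM beta, 154 nM SSB, 2 nM primase) was preincubated with compound for 15 min at RT. Synthesis on 1.4 nM ssM13Gori ran 35 min, then was stopped with PicoGreen/EDTA and read as dsDNA fluorescence.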
# TsaE inh: displaces an ADP probe from E. coli YjeE (TsaE). P0AF67. actives 0.05% (n = 71,000). AID 605. purified YjeE enzyme, qHTS inhibition assay. Potency, µM
#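 Purified YjeE (10 uM) with BODIPY Texas Red-labeled ADP probe (2 uM); compounds pin-transferred, 15 min at room temperature. Binding inhibition read as decreased fluorescence polarization; ADP titration as control.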
# BRCT inh red: disrupts BRCA1 BRCT binding to phosphoprotein, red fluorophore readout. BRCT-phosphopeptide binding, red fluorescence polarization. Potency, µM (doses to about 76.9 µM), for the others: at the highest dose activity change, negative = inhibition, usual class: inhibitors. actives 0.03% (n = 75,000); further: on the % scale 0 is the no-effect control and ±100 the full control effect
#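 Fluorescence polarization: 100 nM His-tagged BRCA1 BRCT with 100 nM TAMRA-labelled phospho-BACH1 decapeptide, phosphate buffer pH 7.3 with 150 mM NaCl, DTT, 0.01% Tween 20; 12 min RT. Binding inhibition seen as FP decrease.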
# 15-hLO inh: 15-hLO (ALOX15) enzyme inhibition; P16050; purified 15hLO-1, xylenol orange hydroperoxide absorbance; Potency, µM (top dose mostly 57.1 µM), for inactives: at the top dose activity change, negative = inhibition, most hits filed as inhibitors; actives 1.4% (n = 74,000); further: potency means the concentration at half of the fitted maximal effect; on the % scale 0 is the no-effect control and ±100 the full control effect; nearly all actives have a fitted effect of over 55% in size
#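 Quantitative HTS in 25 mM Hepes pH 7.5 containing 0.01% Triton X-100: human 15hLO-1 at 40 nM, arachidonic acid at 50 uM, 6 min turnover. Product quantified via ferrous oxidation/xylenol orange, 573:405 nm absorbance ratio.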
# Tau filament bind: binders of human tau filaments; P10636; recombinant tau filaments, thioflavin S fluorescence, 15 h; filaments grown with octadecylsulfate alongside compound; Potency, µM (titrated, usually from 57.1 µM), without a hit: top-dose activity change, negative = inhibition; actives 2% (n = 71,000); AID 596;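 further: potency means the concentration at half of the fitted maximal effect; on the % scale 0 is the no-effect control and ±100 the full control effect; actives lower thioflavin S fluorescence by blocking filaments or displacing dye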
# Target sequence (P10636 whole entry, looked up): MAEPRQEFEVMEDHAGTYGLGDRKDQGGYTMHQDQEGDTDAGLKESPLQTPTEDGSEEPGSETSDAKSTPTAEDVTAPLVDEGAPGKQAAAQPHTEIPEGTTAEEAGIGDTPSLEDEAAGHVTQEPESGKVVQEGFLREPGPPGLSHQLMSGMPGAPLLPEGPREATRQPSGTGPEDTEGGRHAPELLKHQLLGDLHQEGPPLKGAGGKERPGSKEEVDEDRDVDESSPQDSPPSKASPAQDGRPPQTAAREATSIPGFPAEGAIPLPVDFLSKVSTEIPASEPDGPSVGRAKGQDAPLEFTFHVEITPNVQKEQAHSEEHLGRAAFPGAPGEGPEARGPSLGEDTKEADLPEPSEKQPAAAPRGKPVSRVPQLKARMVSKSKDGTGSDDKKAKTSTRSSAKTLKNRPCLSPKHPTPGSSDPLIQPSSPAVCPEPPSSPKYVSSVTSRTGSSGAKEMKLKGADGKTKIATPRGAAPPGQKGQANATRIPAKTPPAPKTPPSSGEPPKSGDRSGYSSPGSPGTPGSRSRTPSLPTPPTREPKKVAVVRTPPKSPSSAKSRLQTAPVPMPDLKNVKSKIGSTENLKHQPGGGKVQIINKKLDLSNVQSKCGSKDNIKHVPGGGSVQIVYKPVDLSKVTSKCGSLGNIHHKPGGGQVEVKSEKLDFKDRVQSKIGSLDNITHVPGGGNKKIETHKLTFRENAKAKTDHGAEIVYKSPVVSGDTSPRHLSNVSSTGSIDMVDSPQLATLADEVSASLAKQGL
#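 Thioflavine S fluorescence (ex 450, em 510 nm) reports filaments formed from 1 uM human tau plus 30 uM ODS over 15 h at 37 C (10 mM HEPES pH 7.4, 100 mM NaCl, 5 mM DTT); compounds displacing dye or blocking filaments lower signal.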
# * marks the source's active call; other numbers are inactive results; i = inactive; ? = inconclusive; nt = not tested or not shown; ! = not active in a repeat; [ ] = dose if it differs, or a comment. Shown are actives, neighbours in structure and some others; about 3.1% of the full set was active somewhere. The call rests on the fitted dose curve; in most records, active means well fitted curve in the direction sought with a large enough effect; inconclusive means small, poorly fitted or top-dose-only effect, or another doubt; inactive means no such curve, though single readings can be large; an effect the other way counts as inactive or inconclusive.
SMILES,BRCT inh green,Pol III holo inh,TsaE inh,BRCT inh red,15-hLO inh,Tau filament bind
CCOc1nc(C#N)nc(N2CCCCC2)n1,-3%,1%,i,0%,-9%,13µM*
C=C[C@](C)(O)CCC1C(=C)CC(O)C2C(C)(C)CCCC12C (stereo partly drawn),-2%,nt,nt,1%,?,nt
CO[C@H]1C[C@@H](O[C@@H]2[C@H](C)[C@H](O[C@@H]3O[C@@H](C)C[C@@H](N(C)C)[C@@H]3O)[C@H](C)C[C@]3(CO3)C(=O)[C@H](C)[C@H](O)[C@H](C)[C@H](C)OC(=O)[C@@H]2C)O[C@@H](C)[C@H]1O,-2%[34.4 µM],1%[25.6 µM],i,0%[34.4 µM],1%[25.6 µM],-10%[25.6 µM]
COCC(=O)N1CCC[C@@]2(CCN(C(=O)Nc3ccccc3)C2)C1,4%,1%,i,-2%,9%,-1%
Fc1ccc(-n2[nH]nnc2=S)cc1N1CCCC1,-4%,0%,i,-1%,25µM*,-17%
N=c1c(S(=O)(=O)c2ccccc2)cc2c(=O)n3ccccc3nc2n1Cc1ccco1,3%,-5%,i,0%,-19%,465%
CCOC(=O)Nc1cccc(Nc2ccccc2)c1,0%,-4%,i,-1%,-2%,-10%
COc1cccc(-c2cncnc2NCc2cccnc2)c1,0%,-8%,i,0%,16µM*,-1%
CC1C(C#N)=C(N)OC2=C1C(=O)CC(C)(C)C2 (stereo not drawn),-2%,1%,i,1%,2%,11%
C/C(C[n+]1ccccc1)=N\N=C(N)N,-1%[15.4 µM],-6%[11.4 µM],i,1%[15.4 µM],4%[11.4 µM],4%[11.4 µM]
CCOC(=O)c1oc2ccccc2c1CSc1nnnn1-c1ccc(C)cc1,0%,4%,i,0%,1µM*,-2%
CCOC(=O)C1=C(N2CCCCC2)c2cc3c(n2C1=O)CCCC3,-4%,0%,i,1%,?,16µM*
O=C(O)c1cc(S(=O)(=O)Nc2ccc(O)cc2)ccc1Cl,-2%,nt,nt,-2%,1%,nt
CCOC(=O)c1c(C)[nH]c2ccc3c(c12)CN1CCc2cc(OC)ccc2[C@@H]1O3,-2%,-6%,i,-1%,-1%[25.6 µM],2.5µM*
C=CCn1c(SCC(=O)Nc2cc(C)ccc2OC)nnc1-c1ccco1,0%,3%,i,0%,1%,-5%
CCOC(=O)c1sc(N)c(C(=O)Nc2ccc(C)cc2C)c1C,-1%,nt,nt,0%,?,nt
CN(C)[C@H]1C(=O)C(C(=O)NCN2CCCC2)=C(O)[C@]2(O)C(=O)C3=C(O)c4c(O)cccc4[C@](C)(O)[C@H]3C[C@H]12,-15%[15.4 µM],3.2µM*,i,-21%[15.4 µM],-25%[11.4 µM],-10%[11.4 µM]
CCN1C(=O)[C@H]2[C@H]3[C@H](O)[C@H](O)C/C(=N/OC/C=C(\C)CCC=C(C)C)[C@H]3CC[C@@H]2C1=O,-2%[15.4 µM],nt,nt,1%[15.4 µM],-12%[11.4 µM],nt
O=C(O)c1cc2c(cc1S(=O)(=O)O)[C@H]1[C@@H]([C@H]3[C@H]2[C@@]2(Cl)C(Cl)=C(Cl)[C@]3(Cl)C2(Cl)Cl)[C@]2(Cl)C(Cl)=C(Cl)[C@@]1(Cl)C2(Cl)Cl,-5%[15.4 µM],-2%[11.4 µM],i,-6%[15.4 µM],5µM*,36%[11.4 µM]
CCN1/C(=C\C(C)=O)Sc2ccc(OC)cc21,nt,-7%,i,nt,nt,-6%
O=C(Nc1ccc2c(c1)nc1n2CCN(Cc2ccccc2)C1)c1cccs1,2%,-1%,i,2%,-6%,-28%
N=C1C=CC=C2C1=NC1(CCCCC1)N2O,-2%,-7%,i,1%,-13%,16µM*
C[C@@H]1CNCCN1S(=O)(=O)c1cccc2cnccc12,0%,0%,i,0%,?,?
CC(C)(N)CO[C@H]1C[C@H]2CC[C@@]1(C)C2(C)C,-1%[15.4 µM],-2%[11.4 µM],i,1%[15.4 µM],8%[11.4 µM],-14%[11.4 µM]
O=C(/C=C\Nc1ccccn1)c1ccccc1,-3%,3%,i,2%,-14%,26%
SMILES,BRCT inh green,Pol III holo inh,TsaE inh,BRCT inh red,15-hLO inh,Tau filament bind
COc1ccc(NC(=O)/C=C\c2ccc(Cl)cc2)cc1,-1%,-6%,i,-1%,-11%,-12%
COc1cccc(-c2nc(NCc3ccccc3)c3ccccc3n2)c1,0%,2%,i,0%,-24%,-5%
Cc1ccc(N2C(=O)c3oc4ccccc4c(=O)c3C2c2cccc(O)c2)nc1 (stereo not drawn),-1%,0%,i,0%,?,25µM*
Cc1nc2c(c(=O)n1Cc1ccccc1Cl)c1nc3ccccc3nc1n2Cc1ccco1,0%,-20%,i,-1%,?,16µM*
CCN(CCCNC(=O)CN(C)S(=O)(=O)c1cccc2nsnc12)c1cccc(C)c1,0%,-1%,i,0%,-11%,16µM*
c1ccc([C@@H]2CN3CCSC3=N2)cc1,-1%[34.4 µM],-2%[25.6 µM],i,-3%[34.4 µM],6%[25.6 µM],2%[25.6 µM]
Cc1ccc2cc(CN(Cc3ccc4c(c3)OCO4)Cc3nnnn3Cc3ccco3)c(=O)[nH]c2c1C,7%,-21%,i,-4%,25µM*,41%
N#Cc1cccc(NC(=O)N2CCC3(CC2)CCN(C(=O)c2cccc(F)c2)CC3)c1,-1%,5%,i,-1%,-5%,-12%
Cc1cc(/C=C\c2ccc3cc(N(C)C)ccc3[n+]2C)c(C)n1-c1ccccc1,8%[34.4 µM],-7%[25.6 µM],i,5%[34.4 µM],nt,3.2µM*
COc1ccc(NC(=O)c2[nH]c(C)c(C(C)=O)c2C)cc1Cl,-2%,-4%,i,1%,32µM*,43%
CC1=CC(C)(C)Nc2ccccc21,1%,-2%,i,0%,-8%,16µM*!
CCN(CC)c1ccc(NC(=O)c2cncc(Br)c2)cc1,1%,-2%,i,0%,-8%,20µM*
N#Cc1cccc(-c2nc3cnc(Oc4cccc(Cl)c4)nc3n(C3CC3)c2=O)c1,1%,-3%,i,0%,-2%,10µM*
COc1cccc(Cn2c(=O)c(-c3cccc(F)c3)nc3cncnc32)c1,-5%,-3%,i,-2%,-22%,13µM*
Cc1cc(S(=O)(=O)Nc2ccccc2C)ccc1F,-1%,-6%,i,1%,-4%,-2%
N[C@H](Cc1ccc(F)cc1)C(=O)O,-1%,2%,i,-1%,-1%,-6%
